Assay results as given in PubChem BioAssay AID652154 (Broad Institute, 2013).
Where “and” joins values, the source holds several entries; their conditions need not be identical. Identical values can stand only once. Screen size: about 360,000 compounds; about 4,200 (1.2%) were called active.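 Rule for the calls: active = mean replicate inhibition at least 60% with every replicate also reaching 60%; inconclusive = only one of the two criteria is met; inactive = mean below 60% and not all replicates reaching 60%.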 The sample as a whole holds a higher share of actives than the screen did.

Experiment: inhibitors of PAX8-driven TPO luciferase reporter, primary screen, RMG-I cells, single concentration (AID 652154);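 note: luciferase light reporting Pax8 driven TPO promoter activity; plate controls were median of neutral control wells for no effect and mitoxantrone controls for full effect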
Settings: SteadyGlo, 24 h, at 12.6 µM, hits give high values

| SMILES | inhibition |
| --- | --- |
| CN(C)C(=O)C[C@@H]1CC[C@@H](NC(=O)NC2CCCC2)[C@@H](CO)O1 | -11% (inactive) |
| COc1ccc(S(=O)(=O)N2CCCCN3[C@H](C2)[C@H](c2ccc(C#CCC(C)C)cc2)[C@@H]3CO)cc1 | 18.7% (inactive) |
| COc1ccc(C#Cc2ccc([C@@H]3[C@H](CO)N4C(=O)CN(C(C)=O)C[C@@H]34)cc2)cc1 | -10.2% (inactive) |
| CNC[C@H]1Oc2ccc(NC(=O)Nc3ccc4c(c3)OCO4)cc2CC(=O)N([C@H](C)CO)C[C@H]1C | 2.09% (inactive) |
| C[C@@H]1CN([C@H](C)CO)S(=O)(=O)c2ccc(/C=C/c3ccccc3)cc2O[C@@H]1CN(C)Cc1ccccc1 | 31% (inactive) |
| COc1ccc(CN(C)C[C@@H]2OCCCC[C@H](C)Oc3ccc(NS(=O)(=O)c4ccc(F)cc4)cc3C(=O)N([C@H](C)CO)C[C@H]2C)cc1 | -1.69% (inactive) |
| Cc1ccc(OCC(=O)Nc2ccc(N3CCN(C(=O)c4ccco4)CC3)cc2)c(C)c1 | 7.91% (inactive) |
| CC(=O)N[C@@H]1CC[C@@H](CCNC(=O)C2CC2)O[C@H]1CO | 11.9% (inactive) |
| N#C[C@@H]1[C@@H](c2ccc(C3=CCCC3)cc2)[C@@H](CO)N1C(=O)C1CCCC1 | 3.84% (inactive) |
| COc1cc(OC)cc(C(=O)NCCSCc2ccco2)c1 | 3.2% (inactive) |
| CC1Cc2ccccc2N1C(=O)CSc1nnc(C2CC2)n1C (stereo not drawn) | 78.3% (active) |
| C[C@@H]1CN([C@H](C)CO)C(=O)c2cccc(NC(=O)CCCCCC(=O)Nc3ccccc3N)c2O[C@H]1CN(C)Cc1ccc(Oc2ccccc2)cc1 | 71.9% (active) |
| CS(=O)(=O)N1CCc2cc(C(=O)Nc3ccccc3)ccc21 | -94% (inactive) |
| OC[C@H]1[C@H](c2ccc(-c3ccccc3F)cc2)[C@H]2CN(Cc3cncnc3)CCCCN21 | 1.13% (inactive) |
| COc1ccc(S(=O)(=O)Nc2ccc3c(c2)C(=O)N([C@@H](C)CO)C[C@@H](C)[C@H](CN(C)C(=O)CCC(F)(F)F)OCCCC[C@H](C)O3)cc1 | 6.54% (inactive) |
| C[C@@H]1CN([C@@H](C)CO)C(=O)c2c(c3ccccc3n2C)-c2ccccc2CO[C@@H]1CN(C)S(=O)(=O)c1cccs1 | 12.1% (inactive) |
| C[C@H](CO)N1C[C@H](C)[C@H](CN(C)C)Oc2c(NS(=O)(=O)c3ccc(Cl)cc3)cccc2C1=O | -6.01% (inactive) |
| COCC#Cc1ccc2c(c1)O[C@H](CN(C)Cc1ccc3c(c1)OCO3)[C@H](C)CN([C@H](C)CO)S2(=O)=O | 0.398% (inactive) |
| COc1cc(C2C(C(=O)Nc3ccccc3OC)=C(C)Nc3ncnn32)ccc1O (stereo not drawn) | 24.6% (inactive) |
| C[C@@H]1CN([C@H](C)CO)C(=O)c2cc(NC(=O)Nc3ccc4c(c3)OCO4)ccc2O[C@@H](C)CCCCO[C@@H]1CN(C)Cc1ccc2c(c1)OCO2 | 25.2% (inactive) |
| COc1cc(OC)cc(C(=O)N[C@H](C(=O)OCC(=O)NC(C)c2ccccc2)C(C)C)c1 (stereo partly drawn) | -10.5% (inactive) |
| C[C@@H]1CN([C@H](C)CO)C(=O)c2cc(NC(=O)Nc3ccccc3)ccc2O[C@@H](C)CCCCO[C@@H]1CN(C)Cc1ccncc1 | 6.95% (inactive) |

| SMILES | inhibition |
| --- | --- |
| O=C(Cc1ccccc1)N1C[C@@H]2[C@H](c3ccccc31)[C@@H](CO)N2C(=O)C1CCOCC1 | 10.4% (inactive) |
| Cc1c(C)n(Cc2ccc(Cl)cc2)c2ccc(C(=O)NCCCN3CCOCC3)cc12 | 15.4% (inactive) |
| COc1cccc(S(=O)(=O)N[C@H]2CC[C@H](CC(=O)NC3CCC3)O[C@H]2CO)c1 | -7.93% (inactive) |
| COc1ccc(S(=O)(=O)Nc2cccc3c2O[C@@H](CN(C)Cc2ccc(-c4ccccc4)cc2)[C@H](C)CN([C@H](C)CO)C3=O)cc1 | -16.5% (inactive) |
| CN(C)C(=O)c1ccc(-c2ccc(C3[C@@H]4CN(C(=O)Nc5ccccc5)C[C@H]3N4)cc2)cc1 (stereo partly drawn) | 5.13% (inactive) |
| C[C@H]1CN([C@@H](C)CO)C(=O)Cc2cc(NC(=O)Nc3cccc4ccccc34)ccc2O[C@@H]1CN(C)C | -5.56% (inactive) |
| COc1ccccc1NC(=O)N1CC(=O)N2[C@H](CO)[C@H](c3ccc(C#Cc4ccccc4)cc3)[C@H]2C1 | -18.8% (inactive) |
| Cc1noc(/C=C/N(C)C)c1S(=O)(=O)N1CCCC(C(=O)NCc2ccco2)C1 (stereo not drawn) | 38.6% (inactive) |
| Cc1cccc(-c2ccc(C3[C@@H]4CN(C(=O)Nc5ccc(C(F)(F)F)cc5)C[C@H]3N4)cc2)c1 (stereo partly drawn) | 116% (active) and 119% (active) |
| Cc1cccc2sc(N(CCCN(C)C)C(=O)CCS(=O)(=O)c3ccccc3)nc12 | 95.4% (active) |
| CCCCc1c(-c2ccc(Br)cc2)ncn1CCc1ccccc1OC | 74% (active) |
| C[C@@H]1CCCCO[C@H](CN(C)S(=O)(=O)c2ccc(F)cc2)[C@H](C)CN([C@@H](C)CO)C(=O)c2cc(NS(=O)(=O)c3ccccc3)ccc2O1 | 3.05% (inactive) |
| C[C@@H]1CN([C@H](C)CO)C(=O)c2cccc(NS(=O)(=O)c3ccccc3)c2O[C@@H]1CN(C)Cc1ccc(C(=O)O)cc1 | 14.1% (inactive) |
| COCCNC(=O)C[C@H]1CC[C@H](NS(=O)(=O)c2ccc(C)cc2)[C@@H](CO)O1 | -3.36% (inactive) |
| O=C(C1CCCCC1)N1C[C@@H]2N[C@H](C1)C2c1ccc(-c2cccc(F)c2)cc1 (stereo partly drawn) | -14.7% (inactive) and -21.2% (inactive) |
| CN(C)C(=O)c1cccc(-c2ccc([C@H]3[C@H](CO)N4C(=O)CN(C(=O)C5CCCCC5)C[C@@H]34)cc2)c1 | -1.57% (inactive) |
| Cc1ccc(C)c(N2CCN(C(=O)CCCn3c(=O)c4cccn4c4cccnc43)CC2)c1 | 13.6% (inactive) |
| COc1ccc(S(=O)(=O)Nc2ccc3c(c2)C(=O)N([C@H](C)CO)C[C@@H](C)[C@H](CN(C)S(=O)(=O)c2ccc(Cl)cc2)OCCCC[C@@H](C)O3)cc1 | 55.8% (inactive) |
| COc1ccc(Cl)cc1C(=O)NNC(=O)c1nc2nc(C)cc(C)n2n1 | -17.5% (inactive) |
| O=C(C[C@@H]1CC[C@H](NS(=O)(=O)c2cccc(F)c2)[C@H](CO)O1)N1CCCCC1 | 2.78% (inactive) |
| O=C(Nc1ccccc1Cl)/C(Cl)=C(\Cl)S(=O)c1ccccc1 (stereo not drawn) | 111% (active) |
